Source: ChEMBL document CHEMBL4513216, “Probing the Open Global Health Chemical Diversity Library for Multistage-Active Starting Points for Next-Generation Antimalarials” (ACS Infect Dis, 2020)
Hit rate of the full screen: of about 68,000 compounds, about 2,700 (4%) showed an effect of 50% or more. The sample holds strong results, similar compounds and a random draw of the others, so the mix is not that of the screen.

What follows are compounds tested on Plasmodium berghei (assay: Screen against P. berghei liver stage (PbLuc), transformed with Luciferase, at 2uM). Settings: tested at 2 uM.
Assay type: functional, HepG2

Row | SMILES | INHIBITION [%]
1 | Cc1cc2c(cc1Cl)C=CC1(CCN(CC(=O)NC3CCCC3)CC1)O2 | 3.58
2 | Cc1nc(CN2CCC(O)(c3ccccc3F)CC2)c2ccccn12 | 15.55
3 | NC(=O)NCCC(=O)N1CCC(c2cc(-c3ccccc3Cl)n[nH]2)CC1 | 31.25
4 | COC(C)C(=O)NS(=O)(=O)c1cccc2cc(C)cnc12 (configuration not stated) | 73.31
5 | CS(=O)(=O)NCCNC(=O)c1cnc(-c2ccccc2)nc1 | 73.01
6 | O=c1[nH]c(N2CCCCC2)nc2c1CCN(Cc1cccnc1)C2 | 43.23
7 | CC[C@@H](CO)NC(=O)c1coc(COc2ccc3sc(C)nc3c2)n1 | -10.58
8 | COCCN1CCC2(CC1)CC(Nc1ccc(C)nn1)CO2 (configuration not stated) | 7.72
9 | CS(=O)(=O)NCCC(=O)NC1(c2ccc(F)cc2)CCCC1 | 5.17
10 | O=C(NCCc1cscn1)c1coc(CN2CCOCC2)c1 | -0.28
11 | CS(=O)(=O)c1cccc(C(=O)NCCCN2CCc3ccccc3C2)c1 | 5.59
12 | Cc1cnc(N2CC3(CCN(Cc4cccnc4)C3)C2)nc1 | 9.53
13 | CCn1c(C)cc(C(=O)NCc2cccc(NS(C)(=O)=O)c2)c1C | -6.29
14 | COc1cccc2c1OCC(CNC(=O)Cc1cnccn1)C2 (configuration not stated) | -20.89
15 | CNc1oc(-c2cc(S(=O)(=O)N3CCCC3)c(C)o2)nc1C#N | -49.59
16 | CN1CCc2ccc(NCc3cscn3)cc2C1=O | 36.28
17 | CN(C)Cc1nnc(C2CCN(c3ncccn3)CC2)n1C1CC1 | -61.17
18 | O=C(O)c1nnn(Cc2cccc(C(F)(F)F)c2)c1-c1cccnc1 | 39.9
19 | CCCN(CCC)S(=O)(=O)NC(C)C(=O)N(C)C (configuration not stated) | -9.87
20 | COCCNC(=O)CCNc1ccc(Cl)cn1 | 33.64
21 | COC(=O)c1sccc1S(=O)(=O)NCCC(O)c1ccco1 (configuration not stated) | 4.89

Row | SMILES | INHIBITION [%]
22 | CCc1ccc(-c2c(C)c(-c3cnn(C)c3)nc(N)c2C#N)o1 | 49.25
23 | O=c1c(NCc2ccncc2)c(NCC(O)CN2CCOCC2)c1=O (configuration not stated) | 1.08
24 | CCc1nc2c(NCC3COc4c(cccc4OC)C3)ncnc2o1 (configuration not stated) | 1.39
25 | CC(NC(=O)N1CCc2ccccc2C1)c1nncn1C (configuration not stated) | -56.96
26 | NC(=O)CN1CCC(C(=O)NCCn2cc(Cl)cn2)CC1 | -10.84
27 | CN(CC1CCCC1)C(=O)c1cn(C)nc1-c1cccnc1 | 32.67
28 | COCC(c1cccc(C(F)(F)F)c1)N(C)C(=O)c1ccncc1 (configuration not stated) | 14.82
29 | CC(C)Nc1nc2c(s1)C(=O)CN(CC1CC1)C2 | -17.3
30 | CC(C)c1cccc(N2CCCC3(CCC(=O)N(C4CC4)C3)C2)n1 (configuration not stated) | -90.99
31 | O=C1[C@H]2CN(C3CCOCC3)C[C@H]2CN1Cc1cccc(F)c1 | 66.67
32 | CO[C@@H]1CCC[C@@H](N(C)C(=O)c2cc(F)ccc2F)[C@H]1O | 53.16
33 | O=C(NC1CCN(c2cccc(OC(F)(F)F)c2)C1=O)C1CC1 (configuration not stated) | -0.13
34 | Cc1ccc(C(=O)NCCN2CCOCC2)c(=O)[nH]1 | -84.65
35 | COc1cccc(CN2CCCC(c3nn(C)c4nccnc34)C2)c1 (configuration not stated) | 22.81
36 | CC[C@@H]1N(CC2CCC2)CCC[C@]12CCC(=O)N2Cc1ccncc1 | 12.28
37 | Cc1nn(C)c(Cl)c1C1CCCN1CC(=O)N1CCCCC1 (configuration not stated) | -0.9
38 | CN(Cc1cccc2ncccc12)C(=O)CCC(F)(F)F | -22.2
39 | CCOC(=O)c1ccc(NC(=O)c2c(O)nc3c(c2O)CCCC3)cc1 | -23.02
40 | CC(C)(O)CSCCNC(=O)c1ccc(F)cc1Cl | 58.69
41 | COCCN1CC2(CCOCC2)c2cc(NC(=O)C3CC=CC3)ccc21 | 26.31
42 | Cc1nc2c(c(N3CC=CC3)n1)CCN(c1ncccc1C(N)=O)CC2 | -11.31

Row | SMILES | INHIBITION [%]
43 | CS(=O)(=O)NCCNC(=O)NC1(c2ccc(F)cc2)CCCC1 | 52.3
44 | CCS(=O)(=O)N1CCC(NC(=O)c2cc(C)ccc2O)CC1 | -12.19
45 | Cc1cc(C(=O)N(C)CC(F)(F)C(F)(F)F)ccc1-n1cncn1 | 49.78
46 | COc1cccc(Cn2c(C)c(C)oc2=O)c1OC | 23.87
47 | CN(C)CCn1c([C@@H]2CCCO2)cc2cccnc21 | 47.82
48 | Cn1ncc2c1CN(C(=O)Cc1ccccn1)CC2COCC1CC1 (configuration not stated) | -4.69
49 | Cc1noc(CNC(=O)[C@@H](C)NC(=O)OC(C)(C)C)n1 | -29.78
50 | CCC(C(=O)NCc1csc(N2CCOCC2)n1)n1cccn1 (configuration not stated) | 17.78
51 | Cc1ncsc1CN1Cc2cn(C)nc2C(COCC2CC2)C1 (configuration not stated) | -64.59
52 | CCCn1cc(-c2cc(-c3cnc(OC)nc3)c(C#N)c(N)n2)c(C)n1 | 38.61
53 | CN(C)S(=O)(=O)N1CC[C@]2(O)CCN(c3cc(C#N)ccn3)C[C@@H]2C1 | 57.68
54 | CCn1cnnc1CNC(=O)N(C)Cc1ccc2c(c1)OCO2 | -19.35
55 | COc1ccc(CC(=O)N2CCCC2c2nc(C)c(C)c(O)n2)cc1 (configuration not stated) | 29.48
56 | CO[C@H]1CN(C(=O)OC(C)(C)C)CC1NCc1ccco1 (some centres not stated) | 32.73
57 | CC(Cc1c(F)cccc1F)NC(=O)CN(CC(N)=O)C(C)C (configuration not stated) | 58.53
58 | Cc1cnc(C2(C)CCN(Cc3csc(C)n3)CC2)s1 | 19.47
59 | Cc1nc(C)n(CC2CCCN(Cc3nc(C4CC4)no3)C2)n1 (configuration not stated) | -38.96
60 | COC(=O)[C@H]1C[C@@H](O)CCN1S(=O)(=O)c1ccc(F)cc1F | 16.25
61 | COc1ccc(C)c2c1N(C(=O)c1ccc3nnc(C)n3c1)CCC2 | 61.06
62 | Cc1cc(C[C@@H]2COC[C@@H]2NC(=O)CN2CCc3ccccc3C2)on1 | 54.49
